Assay results reported in PubChem BioAssay AID942 (National Center for Advancing Translational Sciences (NCATS), 2007).
Inconclusive results are not listed. Calls of active or inactive are those of the source. Calls come from the whole dose curve.

assay: Confirmation Concentration-Response Assay for Anthrax Lethal Toxin Internalization; conditions: FRET ratio (460/530 nm); series mostly up to 46.1 µM; activity change, negative = inhibition: at the top concentration

Structure (SMILES)	activity change, negative = inhibition	Potency
COc1ccc(C2C3=C(COC3=O)Oc3cc4c(cc32)OCO4)cc1OC (stereo unspecified)	-26.6% (inactive)	
Cc1ccc2oc(=O)c3cnn(CC(=O)N4CCN(c5ccccc5)CC4)c3c2c1		5010 nM (active)
Cc1ccc2oc(=O)c3cnn(CC(=O)Nc4ccccc4N4CCN(C)CC4)c3c2c1		2000 nM (active)
Nc1ccc(NC(=O)c2cc(Cl)ccc2O)c(Cl)c1	6.15% (inactive)	
COc1cc2c(OC(C)=O)c3c(c(-c4ccc5c(c4)OCO5)c2cc1OC)C(=O)OC3		39.8 nM (active)
O=C(Nc1ccc([N+](=O)[O-])cc1Cl)c1cc(Br)ccc1O		794 nM (active)
Cc1ccc2c(c1)-c1c(cnn1CC(=O)Nc1ccccc1N1CCN(C)CC1)CO2		3980 nM (active)
COc1ccc2c(c1OC)C(=O)OC2CC(=O)c1ccc2c(c1)OCO2 (stereo unspecified)	-21.2% (inactive)	
COc1cc2c(O)c3c(c(-c4ccc5c(c4)OCO5)c2cc1OC)C(=O)OC3		50.1 nM (active)
COc1ccc2c(c1OC)C(=O)OC2c1ccc(O)cc1 (stereo unspecified)	-11.6% (inactive)	
O=C(Nc1ccc([N+](=O)[O-])cc1Cl)c1cc(Cl)cc(Cl)c1O		3980 nM (active)
COc1ccc(Cl)cc1C(=O)Nc1ccc([N+](=O)[O-])cc1Cl	-44.4% (inactive)	
COc1cc([C@@H]2c3cc4c(cc3[C@H](O)[C@H]3COC(=O)[C@H]23)OCO4)cc(OC)c1OC		794 nM (active)
O=C(Nc1c(Cl)cc([N+](=O)[O-])cc1Cl)c1cc(Cl)cc(Cl)c1O		10000 nM (active)
COc1cc([C@@H]2c3cc4c(cc3[C@H](OC(C)=O)[C@H]3COC(=O)[C@H]23)OCO4)cc(OC)c1OC		794 nM (active)
O=C(Nc1ccc([N+](=O)[O-])cc1Cl)c1ccccc1O		6310 nM (active)
